Assay results reported in PubChem BioAssay AID1159580 (chemical genetic matrix, 2015).
Several values for one entry are separate records, joined by “and”; a condition that tells them apart may be missing. Equal entries are not always repeated. The whole screen tested about 5,500 compounds, of which about 2,000 (36%) were called active. About 18% were inconclusive and are not listed. No stated cut-off is given here; in the data, active means normalized growth mostly below about 0.91 (no sharp cut-off); inconclusive means no clear call, values can overlap the other calls; inactive means mostly above about 0.92. Some of the results follow.

Assay: chemical genetic growth profiling, strain panel (AID 1159580);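 further: tested at 20 µM; growth read once vehicle control cultures reached saturation at 30 °C; 1 = growth at the plate median or of vehicle wells; lower values mean less growth of the strain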
Conditions: growth OD

Measured: normalized growth

CN1C(C)(C)CCCC1(C)C
inactive: S. cerevisiae deletion strains, locus YAL013W, strain DEP1, hits give low values 1.02 and 1.01 | S. cerevisiae deletion strains, locus YAL040C, strain CLN3, hits give low values 1.07 | S. cerevisiae deletion strains, locus YBR021W, strain FUR4, hits give low values 1.01 | S. cerevisiae deletion strains, locus YBR229C, strain ROT2, hits give low values 1.02 | S. cerevisiae deletion strains, locus YCL029C, strain bik1, hits give low values 0.988 | S. cerevisiae deletion strains, locus YCL061C, strain MRC1 (second series), hits give low values 0.994 | S. cerevisiae deletion strains, locus YDL035C, strain GPR1, hits give low values 1.02 | S. cerevisiae deletion strains, locus YDL074C, strain BRE1, hits give low values 1.06 | S. cerevisiae deletion strains, locus YDL101C, strain DUN1, hits give low values 1.02 | S. cerevisiae deletion strains, locus YDL134C, strain PPH21, hits give low values 1.02 | S. cerevisiae deletion strains, locus YDL185W, strain tfp1, hits give low values 0.993 | S. cerevisiae deletion strains, locus YDL192W, strain arf1, hits give low values 0.978 | S. cerevisiae deletion strains, locus YDR101C, strain arx1, hits give low values 0.969 | S. cerevisiae deletion strains, locus YDR150W, strain NUM1, hits give low values 1.02 and 1 | S. cerevisiae deletion strains, locus YDR162C, strain NBP2, hits give low values 1.04 | S. cerevisiae deletion strains, locus YDR318W, strain mcm21, hits give low values 0.99 | S. cerevisiae deletion strains, locus YDR363W, strain ESC2, hits give low values 0.997 | S. cerevisiae deletion strains, locus YDR388W, hits give low values 0.998 | S. cerevisiae deletion strains, locus YDR502C, strain sam2, hits give low values 1.02 | S. cerevisiae deletion strains, locus YEL061C, strain CIN8, hits give low values 1.02 | S. cerevisiae deletion strains, locus YER002W, strain NOP16, hits give low values 1.02 | S. cerevisiae deletion strains, locus YER110C, hits give low values 0.992 | S. cerevisiae deletion strains, locus YER155C, strain BEM2, hits give low values 1.02 | S. cerevisiae deletion strains, locus YER167W, strain BCK2, hits give low values 1.02 | S. cerevisiae deletion strains, locus YGL078C, strain dbp3, hits give low values 1.01 | S. cerevisiae deletion strains, locus YGL086W, strain mad1, hits give low values 0.996 | S. cerevisiae deletion strains, locus YGL248W, strain PDE1, hits give low values 1.03 | S. cerevisiae deletion strains, locus YGR078C, strain PAC10, hits give low values 1.04 | S. cerevisiae deletion strains, locus YGR135W, strain pre9, hits give low values 1.01 | S. cerevisiae deletion strains, locus YGR229C, strain SMI1, hits give low values 1.03 and 0.995 | S. cerevisiae deletion strains, locus YGR252W, strain gcn5, hits give low values 0.907 | S. cerevisiae deletion strains, locus YHR030C, strain SLT2, hits give low values 1.01 | S. cerevisiae deletion strains, locus YHR079C, strain IRE1 (second series), hits give low values 0.988 | S. cerevisiae deletion strains, locus YHR094C, strain hxt1, hits give low values 1 | S. cerevisiae deletion strains, locus YHR129C, strain ARP1, hits give low values 1.01 | S. cerevisiae deletion strains, locus YHR200W, strain rpn10, hits give low values 0.997 | S. cerevisiae deletion strains, locus YIL066C, strain RNR3, hits give low values 1.03 | S. cerevisiae deletion strains, locus YIL073C, strain SPO22, hits give low values 0.991 | S. cerevisiae deletion strains, locus YIL125W, strain kgd1, hits give low values 1.01 | S. cerevisiae deletion strains, locus YIR030C, strain dcg1, hits give low values 0.999 | S. cerevisiae deletion strains, locus YJL095W, strain BCK1, hits give low values 1.03 | S. cerevisiae deletion strains, locus YJL134W, strain LCB3, hits give low values 1.01 | S. cerevisiae deletion strains, locus YJL168C, strain set2, hits give low values 0.993 | S. cerevisiae deletion strains, locus YJL187C, strain SWE1 (second series), hits give low values 1.04 | S. cerevisiae deletion strains, locus YJR043C, strain POL32, hits give low values 1 | S. cerevisiae deletion strains, locus YJR075W, strain HOC1, hits give low values 1.02 | S. cerevisiae deletion strains, locus YKL009W, strain mrt4, hits give low values 0.962 | S. cerevisiae deletion strains, locus YKL068W, hits give low values 1 | S. cerevisiae deletion strains, locus YKL085W, strain MDH1 (second series), hits give low values 1.01 | S. cerevisiae deletion strains, locus YKL085W, strain MDH1, hits give low values 1.01 | S. cerevisiae deletion strains, locus YKL190W, strain CNB1, hits give low values 1.01 | S. cerevisiae deletion strains, locus YKR001C, strain vps1, hits give low values 0.994 | S. cerevisiae deletion strains, locus YLR039C, strain RIC1, hits give low values 1.03 | S. cerevisiae deletion strains, locus YLR058C, strain SHM2, hits give low values 1.02 | S. cerevisiae deletion strains, locus YLR102C, strain apc9, hits give low values 0.998 | S. cerevisiae deletion strains, locus YLR262C, strain YPT6, hits give low values 1.02 | S. cerevisiae deletion strains, locus YLR268W, strain sec22, hits give low values 1.01 | S. cerevisiae deletion strains, locus YLR330W, strain CHS5, hits give low values 1.01 | S. cerevisiae deletion strains, locus YLR342W, strain FKS1 (second series), hits give low values 0.996 | S. cerevisiae deletion strains, locus YLR371W, strain rom2, hits give low values 0.984 | S. cerevisiae deletion strains, locus YLR418C, strain cdc73, hits give low values 1 | S. cerevisiae deletion strains, locus YML016C, strain PPZ1, hits give low values 1.02 | S. cerevisiae deletion strains, locus YML032C, strain rad52, hits give low values 0.995 | S. cerevisiae deletion strains, locus YML124C, strain tub3, hits give low values 1 | S. cerevisiae deletion strains, locus YMR078C, strain ctf18, hits give low values 0.999 | S. cerevisiae deletion strains, locus YMR223W, strain ubp8, hits give low values 0.983 | S. cerevisiae deletion strains, locus YMR263W, strain SAP30, hits give low values 1.03 | S. cerevisiae deletion strains, locus YMR307W, strain GAS1, hits give low values 1.04 | S. cerevisiae deletion strains, locus YNL067W, strain RPL9B, hits give low values 1.03 | S. cerevisiae deletion strains, locus YNL128W, strain TEP1, hits give low values 1.03 | S. cerevisiae deletion strains, locus YNL153C, strain GIM3, hits give low values 1.04 and 1.01 | S. cerevisiae deletion strains, locus YNL175C, strain NOP13, hits give low values 1 | S. cerevisiae deletion strains, locus YNL197C, strain WHI3, hits give low values 1 | S. cerevisiae deletion strains, locus YNL224C, strain SQS1, hits give low values 1.01 | S. cerevisiae deletion strains, locus YNL233W, strain BNI4, hits give low values 1.04 | S. cerevisiae deletion strains, locus YNL250W, strain rad50, hits give low values 1 | S. cerevisiae deletion strains, locus YNL271C, strain bni1, hits give low values 0.99 | S. cerevisiae deletion strains, locus YNL298W, strain CLA4, hits give low values 0.996 | S. cerevisiae deletion strains, locus YNL307C, strain MCK1, hits give low values 0.993 | S. cerevisiae deletion strains, locus YNL322C, strain KRE1, hits give low values 1.02 | S. cerevisiae deletion strains, locus YNR052C, strain pop2, hits give low values 0.982 | S. cerevisiae deletion strains, locus YOL006C, strain TOP1, hits give low values 1.06 | S. cerevisiae deletion strains, locus YOL012C, strain htz1 1.39 | S. cerevisiae deletion strains, locus YOL147C, strain pex11, hits give low values 0.996 | S. cerevisiae deletion strains, locus YOR061W, strain CKA2, hits give low values 1.01 | S. cerevisiae deletion strains, locus YOR069W, strain VPS5, hits give low values 1.01 | S. cerevisiae deletion strains, locus YOR083W, strain WHI5 (second series), hits give low values 1.02 | S. cerevisiae deletion strains, locus YOR136W, strain idh2, hits give low values 0.987 | S. cerevisiae deletion strains, locus YOR144C, strain elg1, hits give low values 0.99 | S. cerevisiae deletion strains, locus YOR184W, strain ser1, hits give low values 0.962 | S. cerevisiae deletion strains, locus YOR316C, strain cot1, hits give low values 1 | S. cerevisiae deletion strains, locus YPL055C, strain LGE1, hits give low values 1.05 and 1.01 | S. cerevisiae deletion strains, locus YPL241C, strain CIN2, hits give low values 1.02 | S. cerevisiae deletion strains, locus YPR119W, strain clb2, hits give low values 1.01 | S. cerevisiae deletion strains, locus YPR141C, strain kar3, hits give low values 0.994 | S. cerevisiae deletion strains, locus YPR163C, strain tif3, hits give low values 0.998 | S. cerevisiae deletion strains, locus YPR167C, strain met16, hits give low values 0.998 | S. cerevisiae deletion strains, strain wtn01, hits give low values 1.02 | S. cerevisiae strains, strain wild type, hits give low values 1.02
